Records with an inconclusive call do not appear. Where a call stands in place of a potency, no number is given. The source made the active and inactive calls. The call rests on the fitted dose curve; in most records, active means well fitted curve in the direction sought with a large enough effect; inconclusive means small, poorly fitted or top-dose-only effect, or another doubt; inactive means no such curve, though single readings can be large; an effect the other way counts as inactive or inconclusive. Square brackets hold non-standard residues; d marks the D form. Peptide text beside a SMILES is read from it. * marks the point of attachment. Dolaproine = CO[C@@H]([C@@H]1CCCN1)[C@@H](C)C(=O)O; Dil = CC[C@H](C)[C@H](NC)[C@@H](CC(=O)O)OC; Doe = c1ccc(C[C@H](N*)c2nccs2)cc1; Aib = CC(C)(N)C(=O)O

The source of these data is PubChem BioAssay (NCATS).

Test [1] concerns the target Aldehyde dehydrogenase, mitochondrial (Homo sapiens) (UniProt P05091). Briefly: qHTS for Inhibitors of the Aldehyde Dehydrogenase Family (ALDH2) Primary screen (AID 2061308). Further: nearly all actives have a fitted effect of over 55% in size. The conditions noted are these: ALDH2 enzyme inhibition qHTS, 1536-well; series mostly up to 56 µM. For orientation: In qHTS, concentration-response curves come from the screen itself.
Test [2] has as its target Retinaldehyde dehydrogenase 3 (Homo sapiens) (UniProt P47895). Briefly: qHTS for Inhibitors of the Aldehyde Dehydrogenase Family (ALDH1A3) Primary screen (AID 2061315). Conditions: ALDH inhibition qHTS; series mostly up to 56 µM.

As to `Oc1ccc2c3c1O[C@H]1c4[nH]c5c(N=C=S)cccc5c4C[C@@]4(O)[C@@H](C2)N(CC2CC2)CC[C@]314`, the Potency entry in test [1] and in test [2] was “inactive” in each case.

On to `Cc1cc(-c2nnc3n2CCCCC3)c(C)n1-c1ccc(Cl)cc1`, for which the Potency result in test [1] and in test [2] was “inactive” each time.

`C[C@H]1C/C=C/[C@H]2[C@@H]3O[C@]3(C)[C@@H](C)[C@H]3[C@H](Cc4ccccc4)NC(=O)[C@]32OC(=O)O/C=C/[C@@](C)(O)C1=O`: the Potency result in test [1] and in test [2] was “inactive” throughout.

On to `O=C(Nc1nnc(-c2cccs2)o1)c1ccc(Cl)cc1`, for which the Potency entry in test [1] and in test [2] was “inactive” in each case.

Regarding `Cn1c(-c2ccccc2)c(P(=S)(c2ccccc2)c2ccccc2)c2ccccc21`, the Potency entry in test [1] and in test [2] was “inactive” throughout.

With `CCOc1ccc(CCNC(=O)c2cc3ccccc3n2Cc2cccc(C)c2)cc1OCC`, the Potency result in test [1] and in test [2] was “inactive” in each case.

Regarding `COC(=O)C12C(=O)C(C)(O)C(=O)C1(C)C(C)=CC1C3(C=O)CCC(OC(C)=O)C(C)(C)C3CCC12C` (configuration not stated), the Potency entry in test [1] and in test [2] was “inactive” each time.

As for `CC[C@H](C)[C@@H]([C@@H](CC(=O)N1CCC[C@H]1[C@H](OC)[C@@H](C)C(=O)N[C@@H](Cc1ccccc1)c1nccs1)OC)N(C)C(=O)[C@@H](NC(=O)C(C)(C)N)C(C)C` (H-[Aib]V[Dil][Dolaproine]-Doe), the Potency entry in test [1] and in test [2] was “inactive” in each case.

With `COC1C(O)C(OC2CCC3(C=O)C(CCC4C3CCC3(C)C(C5=CC(=O)OC5)CCC43O)C2)OC(C)C1OC1OC(CO)C(O)C(O)C1O` (configuration not stated), the Potency result in test [1] and in test [2] was “inactive” each time.

With `Cc1c(P(=S)(c2ccccc2)c2ccccc2)c2ccccc2n1C`, the Potency result in test [1] and in test [2] was “inactive” each time.

In the case of `CCCc1ccc(NC(=O)c2ccc3c(c2)NC(=O)CS3)cc1`, the Potency result in test [1] and in test [2] was “inactive” each time.
